Inconclusive results are not listed. The source made the active and inactive calls. Calls come from the whole dose curve; as a rule, active = well fitted inhibition curve with a large enough effect; inconclusive = small, poorly fitted or top-dose-only effect; inactive = no such curve, though single readings can be large or run the other way. Starred links: 1 amine or outer side, 2 acyl side, 3 side chain; linkers in the order of their positions; H or OH if unused. Positions of bridges follow the written chain, without caps; N, C: chain ends. Non-standard residues stand in square brackets, D forms with d. Residues, ends and D or L forms follow the SMILES beside them. Chains are numbered I, II in the order given. Actinocin(9to1) = Cc1c2oc3c(C)ccc(C(=O)[*:1])c3nc-2c(C(=O)[*:2])c(N)c1=O; NMeV = CN[CH](C(=O)O)C(C)C; Sar = CNCC(=O)O
Potency is the fitted concentration of half-maximal effect.

A short description of this assay: qHTS Screen of the MIPE 4.0 Collection Against Ewings Sarcoma (RDES) (AID 1259252). Note: nearly all actives have a fitted effect of over 35% in size. Particulars: RD-ES Ewing sarcoma viability, CellTiter-Glo, 48 h; series mostly up to 45.8 µM. The text has this:
There is a large unmet medical need for treatments for Ewing sarcoma, a pediatric sarcoma. We sought to identify compounds that inhibited Ewing sarcoma cells in vitro with the goal to then test promising drugs in two drug combinations in vitro to look for synergistic drug combinations. Promising combinations would then proceed to additional validation, including in vivo testing.
Using the NCATS developed oncology compound library called the Mechanism of Interrogation Plate (MIPE), four Ewing sarcoma cell lines were evaluated (TC32, TC71, RDES, EW8). Compounds, in a 12-point titration series, were incubated with cells for 48 hours and the read out was cell viability (CellTiter-Glo from Promega). These initial experiments were used to select appropriate concentrations of each single agent for subsequent two-drug matrix combinations such that the concentrations in the matrices would span both activity and non-activity.
Cells, in the log phase of growth, were seeded in 5 uL of RPMI plus 5% FBS, […] L-glutamine, 100 U/ml penicillin and 100 ug/ml streptomycin into 1536-well solid-bottom white tissue culture treated Greiner Bio One Plates (789173-F) using a MultiDrop Combi (Thermofisher Scientific) dispenser and a small sterile cassette. One column was media alone to be used as a :"no cells" control. The plates were then covered with sterilized stainless steel gasketed lids from Kalypsys. After allowing cells to attach for 4 hours, 23 nL of test compound or control (negative control DMSO and positive control 9.2 uM Bortezomib-final) were added from a 1536-well polypropylene compound source plate to each well using a 1536 head pin tool from Kalypsys. Cells were then incubated for 48 hours at 37C, 95% relative humidity and 5% CO2. After 48 hours, plates were removed from the incubator and 3 uL of CellTiter-Glo (Promega) was added using an Aurora Flying Reagent Dispenser Bioraptor. Plates were incubated at room temperature for 10 minutes prior to reading the luminescence on the Viewlux (PerkinElmer). The relative luciferase units are used to calculate the percent activity using the activity of DMSO in the cells and no cells columns for normalization of no inhibition and full inhibition respectively.
Background: qHTS replaces the single test concentration by a dilution series.
On to `Cc1c2oc3c(C)ccc(C(=O)NC4C(=O)NC(C(C)C)C(=O)N5CCCC5C(=O)N(C)CC(=O)N(C)C(C(C)C)C(=O)OC4C)c3nc-2c(C(=O)NC2C(=O)NC(C(C)C)C(=O)N3CCCC3C(=O)N(C)CC(=O)N(C)C(C(C)C)C(=O)OC2C)c(N)c1=O` (stereo not given) (I: TVP[Sar][NMeV] / II: TVP[Sar][NMeV]; ester I:1-I:C, II:1-II:C; linker I:N-II:N via Actinocin(9to1); configuration not given here), for which the Potency result was “inactive”.
For `C[C@@H](Cc1cc2c(c(C(N)=O)c1)N(CCCO)CC2)NCCOc1ccccc1OCC(F)(F)F` the value was “inactive”; for `N#Cc1c(C2CCNCC2)cc(-c2c(O)cccc2OCC2CC2)nc1N`, 14.8 µM (active); for `COC(=O)C1C2CC3c4[nH]c5cc(OC)ccc5c4CCN3CC2CC(OC(=O)c2cc(OC)c(OC)c(OC)c2)C1OC` (stereo not given), 2.64 µM (active).
As to `C[C@H](NC(=O)Cc1cc(F)cc(F)c1)C(=O)N[C@H](C(=O)OC(C)(C)C)c1ccccc1`, the Potency result was “inactive”.
Under `c1coc(CNc2ncnc3nc[nH]c23)c1` stands “inactive”.
For `C[C@H](CCC(=O)O)[C@H]1CC[C@H]2[C@@H]3[C@H](O)C[C@@H]4C[C@H](O)CC[C@]4(C)[C@@H]3CC[C@]12C` the value was “inactive”; for `O=C(Nc1nnc(-c2ccco2)o1)c1cc(-c2ccccc2)nc2ccccc12`, 16.6 µM (active); for `O=C(Nc1cc2cc[nH]c2cn1)c1ccccc1`, 13.2 µM (active).
With `N#Cc1c(NC(=O)c2cccc3ccccc23)sc2c1CCCC2`, the Potency was 0.296 µM (active).
Under `C=CC(=O)Nc1ccc2ncnc(Nc3ccc(OCc4cccc(F)c4)c(Cl)c3)c2c1` stands 0.148 µM (active).
Consider `C=C[C@@H]1CN2CCC1C[C@H]2[C@H](O)c1ccnc2ccc(OC)cc12` (stereo not given in full), for which the Potency entry was “inactive”.
For the compound `O=C1NCCc2[nH]c(-c3ccncc3)cc21`, the Potency was 3.32 µM (active).
Under `O=C(NC1CC1)c1cccc(-c2ccc3c(NC(=O)C4CC4)n[nH]c3c2)c1` stands 1.32 µM (active); under `CNC(=O)Nc1ccc(-c2nc(N3CC4CCC(C3)O4)c3cnn(C4CCC5(CC4)OCCO5)c3n2)cc1`, 0.0469 µM (active).
For `CC[C@@]1([C@@H]2O[C@@H]([C@H]3O[C@@](O)(CO)[C@H](C)C[C@H]3C)C[C@H]2C)CC[C@H]([C@]2(C)CC[C@]3(C[C@H](O)[C@@H](C)[C@@H]([C@@H](C)[C@@H](OC)[C@H](C)C(=O)O)O3)O2)O1` the value was 0.257 µM (active); for `C[N+](C)([O-])CCNc1ccc(NCC[N+](C)(C)[O-])c2c1C(=O)c1c(O)ccc(O)c1C2=O`, 18.7 µM (active).
As to `CO[C@@H]1[C@@H](O)[C@H](O)[C@@H](n2c3c(Cl)cccc3c3c4c(c5c6cccc(Cl)c6[nH]c5c32)C(=O)NC4=O)O[C@@H]1CO`, the Potency was 0.105 µM (active).
As for `COc1cc2c(cc1O)CCC1C2CC[C@@]2(C)C1CC[C@@H]2O` (stereo not given in full), the Potency is 7.43 µM (active).
Under `COc1cc(C[C@@H](CO)[C@H](CO)Cc2ccc(O)c(OC)c2)ccc1O` stands 0.209 µM (active); under `Cn1c(Nc2ccc(C(F)(F)F)cc2)nc2cc(Oc3ccnc(-c4ncc(C(F)(F)F)[nH]4)c3)ccc21`, 14.8 µM (active).
Under `COc1cc(O)c2c(c1)C1OC1C[C@H](O)[C@H](O)C(=O)C=CC[C@H](C)OC2=O` (stereo not given in full) stands 16.6 µM (active); under `CCCCCCCN(CC)CCCC(O)c1ccc(NS(C)(=O)=O)cc1` (stereo not given), “inactive”.
For `N#Cc1cc(NC(=O)Nc2nnc(-c3ccncc3)s2)ccc1-c1cn[nH]c1` the value was “inactive”; for `FC(F)c1nc2ccccc2n1-c1nc(N2CCOCC2)nc(N2CCOCC2)n1`, 0.235 µM (active).
As for `O=C(NNC(=O)c1ccc(CNS(=O)(=O)c2ccc(F)c(Cl)c2)cc1)c1ccccc1`, the Potency entry is “inactive”.
For `C[N+]1(C)[C@@H]2C[C@@H](OC(=O)C(O)(c3cccs3)c3cccs3)C[C@H]1[C@@H]1O[C@@H]12` the value was “inactive”; for `O=c1c(O)c(-c2ccc(O)c(O)c2)oc2cc(O)ccc12`, 14.8 µM (active).
For `Nc1nc(=O)n([C@H]2C[C@H](O)[C@@H](CO)O2)cc1F` the value was 0.0469 µM (active); for `CCCCCCCCc1ccc(CCC(N)(CO)CO)cc1`, 23.5 µM (active); for `Cn1cc(-c2ccc3ncc(Cc4ccc5ncccc5c4)n3n2)cn1`, “inactive”.
As for `COc1cccc2c1C(=O)c1c(O)c3c(c(O)c1C2=O)C[C@@](O)(C(=O)CO)C[C@@H]3O[C@H]1C[C@H](N)[C@H](OC2CCCCO2)[C@H](C)O1` (stereo not given in full), the Potency was 1.18 µM (active).
For the compound `Cn1cnc(=N)c2[nH]cnc21`, the Potency was 0.296 µM (active).
Under `Oc1ccc([C@@H]2Oc3ccc(O)cc3[C@@H]3CCC[C@@H]32)cc1` stands 18.7 µM (active).
For `C[C@]12CC[C@@H]3c4ccc(O)cc4CC[C@H]3[C@H]1CC[C@H]2O` the value was 8.33 µM (active); for `c1cc(CN2CCCNCCNCCCNCC2)ccc1CN1CCCNCCNCCCNCC1`, “inactive”; for `c1ccc2c(Oc3nc(Nc4ccc(N5CCOCC5)cc4)c4ncn(C5CCCCC5)c4n3)cccc2c1`, “inactive”.
For `O=C1c2cccc(O)c2C(=O)c2c(O)cc(CO)cc21` the value was “inactive”.
Consider `CCCc1nc(C(C)(C)O)c(C(=O)O)n1Cc1ccc(-c2ccccc2-c2nn[nH]n2)cc1`, for which the Potency result is “inactive”.
For the compound `CC(=O)OCC(=O)[C@@]12N=C(C)O[C@H]1C[C@H]1[C@@H]3CCC4=CC(=O)C=C[C@]4(C)[C@@H]3[C@@H](O)C[C@@]12C`, the Potency entry was “inactive”.
